From PubChem BioAssay (EPA / NIEHS) come the findings set out here.

Each structure is given as a SMILES string. Calls of active or inactive are those of the source. The calls were made as follows: active = hit-call score of the fitted dose curve at least 0.9, where 1 is the maximum; inactive = score below 0.9.

What all share (conditions): mRNA level, 48 h; actives raise or lower the signal
Read-out in test [1]: Apoptosis regulator Bcl-2 (Homo sapiens) (UniProt P10415)
In words: LTEA_HepaRG_BCL2: Life Technologies and Expression Analysis (LTEA) Assay for Bcl-2 gene using HepaRG (AID 2283475). In outline:
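Each chemical was tested in duplicate on HepaRG cultures held in serum-free induction medium for 48 h, highest concentration 100 uM with half-log dilutions. Transcript levels came from multiplexed qRT-PCR, normalised to housekeeping genes; activity was scored in either direction relative to DMSO.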

Read-out in test [2]: Bcl-2 (BID) gene, BID (gene 637)
Put plainly: LTEA_HepaRG_BID: Life Technologies and Expression Analysis (LTEA) Assay for Bcl-2 (BID) gene using HepaRG (AID 2283476). In outline:
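Assay used HepaRG hepatic cells treated 48 h in serum-free medium with half-log dilutions from 100 uM. Endpoint: BID mRNA, qRT-PCR, normalized to ACTB/GAPDH/POLR2A.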

Read-out in another test: Caspase-3 (Homo sapiens) (UniProt P42574)
Put plainly: LTEA_HepaRG_CASP3: Life Technologies and Expression Analysis (LTEA) Assay for cysteine-aspartic acid protease (CASP3) using HepaRG (AID 2283477). In outline: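 Differentiated human HepaRG cells in serum-free induction medium were exposed 48 h to 8-point half-log concentrations from 100 uM (0.5% DMSO vehicle). CASP3 mRNA was measured by qRT-PCR, normalised to ACTB, GAPDH and POLR2A, with bidirectional fitting against DMSO.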

Read-out in test [3]: Cytochrome P450 (CYP24A1), CYP24A1 (gene 1591)
Put plainly: LTEA_HepaRG_CYP24A1: Life Technologies and Expression Analysis (LTEA) Assay for Cytochrome P450 (CYP24A1) using HepaRG (AID 2283478). In outline:
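Differentiated HepaRG cells, pre-cultured 48 h, were exposed in duplicate for 48 h in serum-free induction medium to 8 half-log concentrations (top 100 uM, 0.5% DMSO). CYP24A1 mRNA was quantified by TaqMan qRT-PCR, normalized to ACTB/GAPDH/POLR2A, fitted bidirectionally versus DMSO.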

Read-out in test [4]: Cytochrome P450 (CYP1A2), CYP1A2 (gene 1544)
In words: LTEA_HepaRG_CYP1A2: Life Technologies and Expression Analysis (LTEA) Assay for Cytochrome P450 (CYP1A2) using HepaRG (AID 2283479). In outline: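 Differentiated human HepaRG cells in serum-free induction medium were exposed in duplicate for 48 h to 8-point half-log concentrations up to 100 uM in 0.5% DMSO. CYP1A2 mRNA measured by qRT-PCR, normalized to ACTB, GAPDH, POLR2A; bidirectional fit vs DMSO.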

Read-out in test [5]: cysteine-aspartic acid protease (CASP8), CASP8 (gene 841)
In words: LTEA_HepaRG_CASP8: Life Technologies and Expression Analysis (LTEA) Assay for cysteine-aspartic acid protease (CASP8) using HepaRG (AID 2283480). An outline of the steps:
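qRT-PCR readout of CASP8 mRNA, normalized to three housekeeping genes, after 48 h chemical exposure of HepaRG cells; 8-point half-log series, top 100 uM, 0.5% DMSO vehicle. Bidirectional curve fitting against DMSO baseline.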

Read-out in test [6]: Cytochrome P450 (CYP2B6), CYP2B6 (gene 1555)
In words: LTEA_HepaRG_CYP2B6: Life Technologies and Expression Analysis (LTEA) Assay for Cytochrome P450 (CYP2B6) using HepaRG (AID 2283481). An outline of the steps:
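Differentiated HepaRG cells, serum-free induction medium, exposed 48 h in duplicate to 8-point half-log concentrations from 100 uM in 0.5% DMSO. CYP2B6 mRNA by qRT-PCR, normalized to ACTB, GAPDH, POLR2A; bidirectional fit versus DMSO.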

Read-out in test [7]: Cytochrome P450 2C19 (Homo sapiens) (UniProt P33261)
Put plainly: LTEA_HepaRG_CYP2C19: Life Technologies and Expression Analysis (LTEA) Assay for CYP2C19 using HepaRG (AID 2283482). An outline of the steps:
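Differentiated human HepaRG cells were exposed for 48 h in serum-free induction medium to 8 concentrations (top 100 uM, half-log steps, 0.5% DMSO). CYP2C19 mRNA was measured by qRT-PCR, normalized to ACTB/GAPDH/POLR2A, and fitted bidirectionally against DMSO.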

Read-out in another test: CYP2C8 (gene 1558)
Put plainly: LTEA_HepaRG_CYP2C8: Life Technologies and Expression Analysis (LTEA) Assay for CYP2C8 using HepaRG (AID 2283483). In outline: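 HepaRG (human liver line), 48 h chemical exposure, 8-pt half-log series from 100 uM, 0.5% DMSO vehicle. Readout: CYP2C8 transcript by qRT-PCR, housekeeping-normalized. Bidirectional fit vs DMSO baseline.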

Read-out in a further test: CYP2C9 (gene 1559)
Put plainly: LTEA_HepaRG_CYP2C9: Life Technologies and Expression Analysis (LTEA) Assay for CYP2C9 using HepaRG (AID 2283484). An outline of the steps:
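HepaRG, 48 h dosing, 8-pt half-log series, top 100 uM, 0.5% DMSO vehicle. Read-out: CYP2C9 transcript by TaqMan qRT-PCR, housekeeping-normalized (ACTB/GAPDH/POLR2A). Gain or loss fitted vs DMSO baseline.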

Read-out in another test: CYP2E1 (gene 1571)
Put plainly: LTEA_HepaRG_CYP2E1: Life Technologies and Expression Analysis (LTEA) Assay for CYP2E1 using HepaRG (AID 2283485). In outline: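 Assay uses 48 h exposure of HepaRG hepatic cells, eight concentrations to 100 uM. Expression of CYP2E1 is quantified by TaqMan qRT-PCR with ACTB, GAPDH and POLR2A normalization; curves fitted in both directions relative to vehicle.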

Read-out in another test: CYP4A11 (gene 1579)
Put plainly: LTEA_HepaRG_CYP4A11: Life Technologies and Expression Analysis (LTEA) Assay for CYP4A11 using HepaRG (AID 2283486). An outline of the steps: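 Differentiated HepaRG cells, serum-free induction medium, exposed 48 h in duplicate to 8-point half-log series from 100 uM in 0.5% DMSO. CYP4A11 mRNA measured by qRT-PCR, normalized to ACTB, GAPDH, POLR2A; bidirectional fit versus DMSO.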

Read-out in test [8]: Cytochrome P450 3A4 (Homo sapiens) (UniProt P08684)
Put plainly: LTEA_HepaRG_CYP3A4: Life Technologies and Expression Analysis (LTEA) Assay for CYP3A4 using HepaRG (AID 2283487). An outline of the steps:
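HepaRG, 48 h exposure, 8-pt CRC from 100 uM (half-log), 0.5% DMSO, duplicates; serum-free induction medium. Readout: CYP3A4 mRNA, qRT-PCR, ACTB/GAPDH/POLR2A normalization. Bidirectional fit vs DMSO.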

Read-out in test [9]: DNA damage-inducible transcript 3 (DDIT3), DDIT3 (gene 1649)
In words: LTEA_HepaRG_DDIT3: Life Technologies and Expression Analysis (LTEA) Assay for DNA damage-inducible transcript 3 (DDIT3) using HepaRG (AID 2283488). In outline: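 Eight-point concentration-response (100 uM highest, half-log dilutions) in HepaRG, 48 h, duplicate wells. Endpoint: qRT-PCR mRNA, normalized (ACTB, GAPDH, POLR2A), bidirectional fitting with DMSO as baseline.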

Read-out in test [10]: Pro-epidermal growth factor (Homo sapiens) (UniProt P01133)
In words: LTEA_HepaRG_EGF: Life Technologies and Expression Analysis (LTEA) Assay for Epidermal growth factor (EGF) using HepaRG (AID 2283489). An outline of the steps: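 Differentiated human HepaRG cells, plated 48 h then switched to serum-free induction medium, were exposed for 48 h to test chemicals (8-point half-log series, top 100 uM, 0.5% DMSO). EGF mRNA was quantified by qRT-PCR, normalized to ACTB, GAPDH, POLR2A.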

Read-out in test [11]: Early growth response protein 1 (EGR1) transcription factor, EGR1 (gene 1958)
In words: LTEA_HepaRG_EGR1: Life Technologies and Expression Analysis (LTEA) Assay for Early growth response protein 1 (EGR1) transcription factor using HepaRG (AID 2283490). An outline of the steps:
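HepaRG, 48 h exposure, 8-pt half-log series from 100 uM, 0.5% DMSO vehicle; EGR1 transcript by TaqMan qRT-PCR (Fluidigm array), housekeeping-normalized; bidirectional fit relative to DMSO baseline.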

Read-out in test [12]: Ezrin (EZR), EZR (gene 7430)
In words: LTEA_HepaRG_EZR: Life Technologies and Expression Analysis (LTEA) Assay for Ezrin (EZR) using HepaRG (AID 2283491). An outline of the steps: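 Read-out is EZR transcript level by qRT-PCR, normalized to three housekeeping genes and fitted bidirectionally against the DMSO control. Human HepaRG cells received test chemicals for 48 h at eight half-log concentrations up to 100 uM in 0.5% DMSO.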

Read-out in the next test: CYP3A5 (gene 1577)
Put plainly: LTEA_HepaRG_CYP3A5: Life Technologies and Expression Analysis (LTEA) Assay for CYP3A5 using HepaRG (AID 2283493). In outline: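 Readout was CYP3A5 mRNA by qRT-PCR. HepaRG cultures were exposed for 48 h in serum-free induction medium to chemicals at up to 100 uM, and responses were fitted in both directions relative to DMSO vehicle.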

Read-out in test [13]: Fatty Acid-Binding Protein 1 (FABP1), FABP1 (gene 2168)
Put plainly: LTEA_HepaRG_FABP1: Life Technologies and Expression Analysis (LTEA) Assay for Fatty Acid-Binding Protein 1 (FABP1) using HepaRG (AID 2283494). In outline: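 qRT-PCR readout of FABP1 transcript (normalized to three housekeeping genes) after 48 h chemical exposure of HepaRG cells; eight concentrations, half-log steps, max 100 uM, 0.5% DMSO vehicle; gain or loss fitted relative to DMSO baseline.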

Read-out in test [14]: Cytochrome P450 3A7 (Homo sapiens) (UniProt P24462)
Put plainly: LTEA_HepaRG_CYP3A7: Life Technologies and Expression Analysis (LTEA) Assay for CYP3A7 using HepaRG (AID 2283492). In outline: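 HepaRG cells plated 48 h, then dosed in serum-free induction medium for 48 h at 8 concentrations (top 100 uM, half-log steps, 0.5% DMSO). CYP3A7 mRNA by qRT-PCR, normalised to ACTB/GAPDH/POLR2A; bidirectional fit versus DMSO.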

By AC50 is commonly meant the concentration giving half of the maximal activity seen.

Cytochrome P450 3A4 (Homo sapiens), sequence (P08684 whole entry, looked up): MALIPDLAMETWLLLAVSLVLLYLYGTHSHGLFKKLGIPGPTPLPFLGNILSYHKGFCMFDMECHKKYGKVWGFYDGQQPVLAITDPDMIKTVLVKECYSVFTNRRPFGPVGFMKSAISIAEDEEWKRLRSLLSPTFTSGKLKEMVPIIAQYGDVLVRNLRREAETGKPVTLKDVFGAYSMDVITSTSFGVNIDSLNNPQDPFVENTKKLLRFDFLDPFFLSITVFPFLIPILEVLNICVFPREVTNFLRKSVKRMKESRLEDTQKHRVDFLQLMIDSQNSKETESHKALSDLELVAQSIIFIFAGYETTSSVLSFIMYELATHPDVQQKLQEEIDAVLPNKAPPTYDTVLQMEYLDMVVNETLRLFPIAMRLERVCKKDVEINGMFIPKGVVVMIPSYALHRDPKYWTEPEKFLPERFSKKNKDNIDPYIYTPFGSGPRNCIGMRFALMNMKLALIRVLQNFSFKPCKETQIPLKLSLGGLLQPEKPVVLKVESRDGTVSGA
Apoptosis regulator Bcl-2 (Homo sapiens), sequence (P10415 whole entry, looked up): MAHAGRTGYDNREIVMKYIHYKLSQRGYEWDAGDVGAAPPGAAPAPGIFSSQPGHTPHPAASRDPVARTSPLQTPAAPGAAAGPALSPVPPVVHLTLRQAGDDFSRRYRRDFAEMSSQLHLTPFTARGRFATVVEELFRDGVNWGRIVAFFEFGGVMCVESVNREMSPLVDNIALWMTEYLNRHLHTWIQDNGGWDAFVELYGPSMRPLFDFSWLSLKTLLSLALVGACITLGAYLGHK
Caspase-3 (Homo sapiens), sequence (P42574 whole entry, looked up): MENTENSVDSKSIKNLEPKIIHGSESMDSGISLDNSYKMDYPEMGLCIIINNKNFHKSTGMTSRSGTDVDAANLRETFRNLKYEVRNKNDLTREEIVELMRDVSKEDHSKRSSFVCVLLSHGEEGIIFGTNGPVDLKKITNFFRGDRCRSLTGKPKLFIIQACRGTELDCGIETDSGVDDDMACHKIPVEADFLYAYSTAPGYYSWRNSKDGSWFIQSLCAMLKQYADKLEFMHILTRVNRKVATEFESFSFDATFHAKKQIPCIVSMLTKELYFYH
Cytochrome P450 2C19 (Homo sapiens), sequence (P33261 whole entry, looked up): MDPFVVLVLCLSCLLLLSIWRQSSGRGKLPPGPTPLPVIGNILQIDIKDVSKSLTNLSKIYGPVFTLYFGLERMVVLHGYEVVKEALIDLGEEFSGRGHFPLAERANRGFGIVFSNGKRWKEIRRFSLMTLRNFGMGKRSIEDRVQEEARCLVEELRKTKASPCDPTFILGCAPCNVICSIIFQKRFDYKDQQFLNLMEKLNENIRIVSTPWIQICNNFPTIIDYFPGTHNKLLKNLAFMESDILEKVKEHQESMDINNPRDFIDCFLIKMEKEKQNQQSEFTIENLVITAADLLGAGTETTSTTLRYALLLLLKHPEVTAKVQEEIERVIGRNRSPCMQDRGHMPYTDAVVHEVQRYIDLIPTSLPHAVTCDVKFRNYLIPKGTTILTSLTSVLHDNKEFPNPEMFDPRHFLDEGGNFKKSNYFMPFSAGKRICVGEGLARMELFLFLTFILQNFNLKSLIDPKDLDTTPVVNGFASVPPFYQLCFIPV
Cytochrome P450 3A7 (Homo sapiens), sequence (P24462 whole entry, looked up): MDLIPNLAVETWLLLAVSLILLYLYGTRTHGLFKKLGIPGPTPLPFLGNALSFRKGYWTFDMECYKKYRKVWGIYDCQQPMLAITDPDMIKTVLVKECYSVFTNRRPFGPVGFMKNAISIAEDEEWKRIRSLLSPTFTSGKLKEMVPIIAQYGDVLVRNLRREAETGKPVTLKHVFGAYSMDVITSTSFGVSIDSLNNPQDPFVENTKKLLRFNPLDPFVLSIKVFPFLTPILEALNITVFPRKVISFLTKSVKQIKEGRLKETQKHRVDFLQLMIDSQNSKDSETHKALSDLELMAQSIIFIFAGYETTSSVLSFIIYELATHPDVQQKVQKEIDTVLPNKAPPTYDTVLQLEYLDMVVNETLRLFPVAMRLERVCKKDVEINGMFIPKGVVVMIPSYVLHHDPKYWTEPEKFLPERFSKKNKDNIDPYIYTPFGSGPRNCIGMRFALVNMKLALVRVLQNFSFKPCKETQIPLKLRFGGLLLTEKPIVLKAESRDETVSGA

With `c1ccc2c(c1)ccc1ccccc12`, the compound was classed as inactive (in test [1]; in test [2]; in the test with Caspase-3 (Homo sapiens); in test [3]; in test [4]; in test [5]). The result (with CYP4A11 (gene 1579); in [9]; in test [10]; in [11]; in [12]; with CYP3A5 (gene 1577)) was inactive. Further, the compound was classed as inactive in test [13]. Also, the half-maximal activity concentration (AC50) is 5.8 µM (active) in [6]; 15.4 µM (active) in [7]; 12.7 µM (active) in the test with CYP2C8 (gene 1558); 6.12 µM (active) in the test with CYP2C9 (gene 1559); 10.1 µM (active) with CYP2E1 (gene 1571); 7.1 µM (active) in [8].
Take `OCCC(F)(F)C(F)(F)C(F)(F)C(F)(F)C(F)(F)C(F)(F)C(F)(F)C(F)(F)F`: the compound was called inactive (in [1]; in test [2]; with Caspase-3 (Homo sapiens); in test [3]; in test [4]; in test [5]). In addition, the compound was classed as inactive (in test [6]; in test [7]; with CYP2C8 (gene 1558); with CYP2C9 (gene 1559); with CYP2E1 (gene 1571); with CYP4A11 (gene 1579)). For the same compound, the compound was called inactive (in test [8]; in [9]; in test [10]; in test [11]; in test [12]; with CYP3A5 (gene 1577)). Moreover, in test [13], the outcome was inactive.
`COCC(C)OCC(C)O` (configuration not stated): the compound was called inactive (in [1]; in the test with Caspase-3 (Homo sapiens); in test [3]; in test [4]; in test [5]; in test [6]). In addition, the outcome (in [7]; with CYP2C8 (gene 1558); with CYP2C9 (gene 1559); with CYP2E1 (gene 1571); in the test with CYP4A11 (gene 1579); in test [8]) was inactive. Also, the outcome (in test [9]; in test [10]; in test [11]; in test [12]; in [14]; with CYP3A5 (gene 1577)) was inactive. Moreover, in test [13], the compound was classed as inactive.
